Most compounds without a hit are left out; they make up all but 12% or so of the library.
HP1b chromo inh – HTS for Inhibitors of HP1-beta Chromodomain Interactions with Methylated Histone Tails; Chromobox protein homolog 1 (Homo sapiens), P83916; AlphaScreen HP1-beta / biotin-H3K9me3 peptide binding; Potency, µM (titrated, usually from 114 µM), for the others: at the top dose activity change, negative = inhibition, usual class: inhibitors; 390,000 compounds, 0.56% hits; AID 540317, 2011; also: nearly all actives have a fitted effect of over 70% in size
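AlphaScreen: HP1-beta (50 nM) preformed 30 min with biotin-H3(1-18)K9me3 peptide (50 nM) in PBS pH 7.4, 0.01% Tween-20. Compound added for 30 min at RT, then streptavidin donor/nickel chelate acceptor beads (10 ug/mL) for 30 min.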
Sfp PPTase inh – qHTS Assay for Inhibitors of Bacillus subtilis Sfp phosphopantetheinyl transferase (PPTase). Biochemical Sfp PPTase activity, qHTS. Potency, µM, without a hit: largest response in the series, negative = inhibition, usual class: inhibitors. 310,000 compounds, 3.5% hits;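 also: the enzyme is Sfp with the accession as filed and its product quenches rhodamine fluorescence; 0% = enzyme reaction without inhibitor and -100% = no enzyme wells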
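After 15 min at room temperature with compound, 15 nM Sfp received 5 uM rhodamine-CoA plus 12.5 uM BHQ-2-ybbR (50 mM Hepes pH 7.6, 10 mM MgCl2). Rate came from the fluorescence difference over 30 min, ex 525/em 598 nm.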
BAZ2B block – qHTS Assay for Inhibitors of BAZ2B; AlphaScreen BAZ2B-H3K14Ac peptide displacement; Potency, µM (highest dose often 114 µM), for the others: at the top dose activity change, negative = inhibition, most hits filed as inhibitors; 360,000 compounds, 4.4% hits; Bromodomain adjacent to zinc finger domain protein 2B (Homo sapiens), Q9UIF8; also: % is scaled to controls: 0 for no effect and ±100 for the full control effect; nearly all actives have a fitted effect of over 60% in size
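AlphaScreen luminescence quantifies BAZ2B engagement of H3K14Ac peptide; the protein and biotinylated peptide are both at 50 nM final, buffer PBS pH 7.4 with 0.01% Tween-20, all steps at room temperature.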
G9a block – qHTS Assay for Inhibitors of Histone Lysine Methyltransferase G9a. G9a H3K9 monomethylation, AlphaScreen, 2 h. Histone-lysine N-methyltransferase EHMT2 (Homo sapiens), Q96KQ7. 350,000 compounds, 8.8% hits. Potency, µM (series often up to 102 µM), without a hit: at the highest dose activity, negative = inhibition, actives largely listed as inhibitors; also: % is scaled to controls: 0 for no effect and ±100 for the full control effect; nearly all actives have a fitted effect of over 75% in size
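G9a (20 nM) preincubated 15 min RT with compounds, then 500 nM biotinylated H3K9 peptide and 20 uM SAM added; 2 h RT reaction. Monomethyl-H3K9 product detected by AlphaScreen with anti-H3K9me1 antibody, streptavidin donor and anti-rabbit IgG acceptor beads.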
PLK1 PBD inh – qHTS for Inhibitors of PLK1-PDB (polo-like kinase 1 - polo-box domain): Primary Screen. Serine/threonine-protein kinase PLK1 (Homo sapiens), P53350. Plk1 PBD binding of FITC phosphopeptide, fluorescence polarization. Potency, µM, for inactives: max response, negative = inhibition, usual class: inhibitors. 360,000 compounds, 2.8% hits. AID 720504, 2013; also: series mostly up to about 57 µM; % is scaled to controls: 0 for no effect and ±100 for the full control effect; nearly all actives have a fitted effect of over 65% in size
Target sequence (P53350 whole entry, looked up, the tested form may be a part): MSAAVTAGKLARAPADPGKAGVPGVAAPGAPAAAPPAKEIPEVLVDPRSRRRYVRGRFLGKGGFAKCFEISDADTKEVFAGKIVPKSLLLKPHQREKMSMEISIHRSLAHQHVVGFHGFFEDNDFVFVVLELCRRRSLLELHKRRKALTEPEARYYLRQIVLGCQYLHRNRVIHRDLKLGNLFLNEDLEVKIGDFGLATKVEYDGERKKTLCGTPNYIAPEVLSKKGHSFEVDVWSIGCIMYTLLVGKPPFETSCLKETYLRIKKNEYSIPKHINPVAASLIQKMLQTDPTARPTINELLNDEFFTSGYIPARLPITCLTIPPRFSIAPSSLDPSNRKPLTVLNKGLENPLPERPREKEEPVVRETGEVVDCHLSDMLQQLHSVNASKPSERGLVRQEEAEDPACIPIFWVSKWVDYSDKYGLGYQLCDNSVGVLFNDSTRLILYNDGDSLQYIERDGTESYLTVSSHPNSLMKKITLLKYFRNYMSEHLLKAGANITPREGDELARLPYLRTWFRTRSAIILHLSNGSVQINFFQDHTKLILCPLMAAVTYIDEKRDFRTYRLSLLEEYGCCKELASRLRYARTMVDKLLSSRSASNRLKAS
JMJD2A Tudor inh – qHTS Assay for Inhibitors of JMJD2A-Tudor Domain; Lysine-specific demethylase 4A (Homo sapiens), O75164; AlphaScreen JMJD2A-Tudor / H3K4me3 peptide binding; Potency, µM (doses to about 114 µM), without a hit: at the highest dose activity change, negative = inhibition, hits mostly inhibitors; 390,000 compounds, 4.4% hits; AID 504339, 2011; also: % is scaled to controls: 0 for no effect and ±100 for the full control effect; nearly all actives have a fitted effect of over 50% in size
* marks the source's active call; other numbers are inactive results; u = inconclusive; x = no result given; ! = not confirmed by another sample; [ ] = another dose, or the depositor's remark. Calls follow the shape of the dose curve; as a rule, active = well fitted curve in the direction sought with a large enough effect; inconclusive = small, poorly fitted or top-dose-only effect, or another doubt; inactive = no such curve, though single readings can be large; an effect the other way counts as inactive or inconclusive. Potency is read from the fitted curve at half-maximal effect.

SMILES	HP1b chromo inh	Sfp PPTase inh	BAZ2B block	G9a block	PLK1 PBD inh	JMJD2A Tudor inh
COc1ccc(CNC(=O)Cc2cccs2)cc1OC	16%	2%	-3%	2%	0%	8%
Cn1c(=O)c2cn(Cc3ccc(Cl)cc3)cc2n(C)c1=O	16%	12%	-35%	16µM*	-2%	-13%
O=C(COc1ccccc1C(=O)N/N=C\c1ccc(O)c(O)c1)N/N=C/c1ccc(O)c(O)c1	7.9µM*	u	1.6µM*	u	-13%	2.2µM*
CCC(=O)c1ccc(OCC(=O)Nc2nc(-c3cccnc3)cs2)cc1	6%	x	-10%	40µM*	u	u
Cc1[nH]nc2c1C(c1ccc(-c3ccc(Cl)cc3)o1)C(C#N)=C(N)O2 (stereo unspecified)	-26%	-18%	40µM*	79µM*	u	u
O=C(Nc1cccc2ccccc12)c1ccccc1NS(=O)(=O)c1cccc2cccnc12	12%	10%	-1%	u	-10%	-16%
O=C(OCn1ncc(Br)c(Br)c1=O)c1ccccc1Cl	64%	-16%	-9%	0%[12.7 µM]	19µM*	-9%
COc1ccc2c(c1OC)C(Cc1ccccc1)N1CCc3cc4c(cc3C1=C2)OCO4 (stereo unspecified)	x	50µM*	x	x	x	x
COc1cc(C(=O)N(C(C)C)C2CCCCC2)cc(OC)c1OC	x	x	x	x	-1%	x
COC(=O)C1=C(C)NC(=O)/C1=C\c1cc(C)n(-c2cc(C)cc(C)c2)c1C	-60%	-12%	45µM*	-15%[12.7 µM]	-8%	56µM*
COc1ccccc1-c1nc(C#N)c(N2CC(C)CC(C)C2)o1 (stereo unspecified)	5%	5%	u	u	-4%	-5%
FC(F)(F)c1ccccc1-c1cncnc1NCc1ccccc1	x	-2%	x	9%[0.501 µM]	x	x
CC(C)CNC(=O)NC1(C(F)(F)F)Oc2ccccc2O1	35%	15%	0%	u	1%	-4%
CCn1c(-c2cc(-c3ccc(C)c(C)c3)nc3ccccc23)n[nH]c1=S	x	-20%	u	40µM*	x	x
Cc1ccc(N(C)C(=O)c2cc(S(=O)(=O)N3CCOCC3)cn2C)cc1	8%	x	-2%	-2%[59 µM]	x	-22%
O=c1cc(-c2ccccc2)oc2c1CCCC2	x	x	x	x	-15%	x
N=C1CCC(=N)c2c1c(O)c1ccccc1c2O	20µM*	u	14µM*	x	u	14µM*
CN1C(=O)/C(=C2/C=CC=CN2C)OC1=S	u	56µM*	-11%	32µM*	u	-17%[57.1 µM]
CCCCCn1cnnc1SCC(=O)c1c(N)n(C2CC2)c(=O)[nH]c1=O	17%	x	0%	-9%	1%	-6%
O=C(NCc1ccc(Cl)cc1)C(=O)Nc1nccs1	21%	-9%	-13%	50µM*	-2%	-8%[11.4 µM]
Cc1cccc(S(=O)(=O)c2cn(C)c3cc(N4CCN(c5ccc(F)cc5)CC4)c(F)cc3c2=O)c1	29%	x	-4%	2%[59 µM]	x	-17%
Cc1nc2scc(C)n2c(=O)c1S(=O)(=O)Nc1ccc(OC(F)(F)F)cc1	14%	25%	-3%	3%[59 µM]	u	-14%
COc1ccc(CN(Cc2ccccc2)C(=O)COC(C)=O)cc1COc1ccc(NC(C)=O)cc1	9%	x	x	x	x	-31%
O=C(CSc1nc(-c2ccccc2)cs1)Nc1nccs1	30%	-17%	u	u	-13%	-10%
CC(=O)NC(c1cccc([N+](=O)[O-])c1)c1ccc2cccnc2c1O (stereo unspecified)	36%	-3%	38%	x	-12%	32µM*
SMILES	HP1b chromo inh	Sfp PPTase inh	BAZ2B block	G9a block	PLK1 PBD inh	JMJD2A Tudor inh
C#CCOCCOCCOCCNc1nc(N2CCN(C(=O)Cn3cc(CCO)nn3)CC2)nc(N2CCN(C(=O)[C@H](C(C)C)n3cc(CCO)nn3)CC2)n1	11%	-12%	u	45µM*	-7%	-18%
CC(=O)c1c(C)oc2c1cc(NS(=O)(=O)c1ccc(C(C)(C)C)cc1)c1ccccc12	15%	x	-29%	-9%[59 µM]	x	-31%
O=C(O)/C=C/c1cnc[nH]1	36%	-17%	7%	13µM*!	-10%	-13%
CCC(=O)N1c2ccc(S(=O)(=O)CCC(=O)Nc3ccc(Br)c(C)c3)cc2CC1C (stereo unspecified)	-12%	x	x	14µM*	x	22µM*
CC(C)N1CCc2c(sc(NC(=O)c3ccc(S(=O)(=O)N4CCOCC4)cc3)c2C#N)C1	15%	-17%	-4%	32µM*	22%	-16%
COc1ccc(COC(=O)CCc2cc(OC)c(OC)c(OC)c2)cc1F	28%[57 µM]	x	x	x	u	u
CCN1CCN(c2nc3ccccc3nc2C(C#N)C(=O)OCc2ccccc2)CC1 (stereo unspecified)	-6%	3%	-35%	40µM*	-3%	u
Cc1ccc(OC(=O)CCS(=O)(=O)c2ccc(C)cc2)cc1	19%	7%	1%	x	u	15%
CN1CCC(CNC(=O)Nc2csc3ccccc23)CC1	27%	79µM*	-11%	x	5%	-15%
Nc1nc(NC(=O)c2cccnc2)nn1-c1ccccc1	8%	2%	79µM*	14µM*	1%	11µM*
COc1ccc(/C=C(/C#N)C(=O)Nc2cccc(C)c2C)cc1C(=O)O	10%	16%	4%	-3%[12.7 µM]	0%	-1%
CCCc1nc2nc(C)c(NS(=O)(=O)c3ccc(C(C)(C)C)cc3)c(=O)n2[nH]1	61%	6%	4%	79µM*	-6%	-5%
O=C(NNc1cccc(Cl)c1)c1cccnc1Oc1ccccc1	36%	-5%	-5%	16µM*	1%	5%
COc1ccccc1-c1cc(C(=O)NCCc2ccccc2)no1	31%	u	3%	9%[59 µM]	27µM*	u
Cc1cccc(N2CCN(C(=O)Cn3sc4nc(C)cc(C)c4c3=O)CC2C)c1 (stereo unspecified)	8.9µM*	3.5µM*	u	1.3µM*	1.7µM*	3.2µM*
CCOC(=O)C1CCN(C(=O)C(=O)Nc2ccc3nc4n(c(=O)c3c2)CCCCC4)CC1	26%	21%	0%	17%	-13%	-6%
C=CCNC(=S)NNC(=O)COc1ccc(Cl)cc1Cl	1%	-8%	10%	10µM*	-15%	u
